IMPase Li cell – qHTS Assay for Identifying the Cell-Membrane Permeable IMPase Inhibitors: Potentiation with Lithium; CHO-M1 cells, IP1 TR-FRET (IP-One), carbachol + lithium; Potency, µM (doses to about 59.4 µM), for inactives: at the highest dose activity, negative = IMPase inhibition, most hits filed as inhibitors; hit rate 0.35% among 210,000;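 also: IP1 builds up when IMPase is blocked and the TR-FRET signal falls; potency is read from the fitted curve at half-maximal effect; plate controls were basal vehicle for no effect and high inhibitor control for full effect; nearly all actives have a fitted effect of over 50% in size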
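Readout is a homogeneous TR-FRET IP1 immunoassay (Ex 320, Em 665 and 620), where raised cytosolic IP1 lowers signal. Cells were CHO-M1 treated 30 min at 37C with test compounds plus a little lithium; AC50 values came from Hill-equation fitting.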
ALDH1A1 inh – qHTS Assay for Inhibitors of Aldehyde Dehydrogenase 1 (ALDH1A1); Aldehyde dehydrogenase 1A1 (Homo sapiens), P00352; Purified ALDH1A1, NADH fluorescence, propionaldehyde substrate; Potency, µM (top dose mostly 75.3 µM), for the others: top-dose activity, negative = inhibition, usual class: inhibitors; hit rate 7.3% among 220,000; AID 1030, 2008; active = well fitted inhibition curve with a large enough effect, not every such curve was filed as active; inconclusive = small, poorly fitted or top-dose-only effect, or another doubt; inactive = no such curve, though single readings can be large or run the other way;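 also: potency is read from the fitted curve at half-maximal effect; plate controls were no enzyme wells and a reference inhibitor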
PNC inhibitor – High Content Assay for Compounds that inhibit the Assembly of the Perinucleolar Compartment; activity change (PNC), negative = inhibition, % at 10 µM; hit rate 3.1% among 140,000; PC3M PTB-GFP, PNC prevalence imaging, 16 h; hits give low values;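 active = readout at or below -70, meaning at least 70% loss of cells showing the perinucleolar compartment, a nuclear body marking cancer cells; inconclusive = readout between -30 and a set limit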;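 also: plate controls were DMSO wells for no effect and camptothecin positive control wells for full effect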
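Compounds are pinned in duplicate onto adhered PC3M cells stably expressing GFP-tagged PTB and incubated 16 h at 37 C. Cells are then fixed, nuclei stained with Hoechst, and PNC-positive cells counted.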
NPSR antagonist – qHTS Assay for Antagonists of the Neuropeptide S Receptor: cAMP Signal Transduction. Q6W5P4. CHO-NPSR cells, cAMP TR-FRET, antagonist mode. Potency, µM (highest dose often 38.3 µM), for inactives: at the top dose activity change, negative = inhibition, most hits filed as inhibitors. hit rate 1% among 220,000; also: potency is read from the fitted curve at half-maximal effect; nearly all actives have a fitted effect of over 50% in size
Target sequence (Q6W5P4 whole entry, looked up): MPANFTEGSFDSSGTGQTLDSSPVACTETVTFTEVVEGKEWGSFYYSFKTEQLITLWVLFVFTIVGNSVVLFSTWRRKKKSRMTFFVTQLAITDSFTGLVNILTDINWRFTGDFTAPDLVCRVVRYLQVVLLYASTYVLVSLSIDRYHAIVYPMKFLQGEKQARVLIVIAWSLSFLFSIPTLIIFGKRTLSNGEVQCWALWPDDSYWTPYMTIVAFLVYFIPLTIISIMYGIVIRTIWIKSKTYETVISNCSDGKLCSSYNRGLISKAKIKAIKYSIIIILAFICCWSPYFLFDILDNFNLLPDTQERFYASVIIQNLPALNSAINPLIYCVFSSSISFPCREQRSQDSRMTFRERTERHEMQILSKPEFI
HPGD block – qHTS Assay for Inhibitors of HPGD (15-Hydroxyprostaglandin Dehydrogenase); hit rate 4.3% among 150,000; purified HPGD, NADH fluorescence kinetic, PGE2 substrate; 15-hydroxyprostaglandin dehydrogenase [NAD(+)] (Homo sapiens), P15428; Potency, µM, inactives show at the top dose activity change, negative = inhibition, most hits filed as inhibitors; active = well fitted inhibition curve with a large enough effect, not every such curve was filed as active; inconclusive = small, poorly fitted or top-dose-only effect, or another doubt; inactive = no such curve, though single readings can be large or run the other way; also: potency is read from the fitted curve at half-maximal effect
Target sequence (P15428 whole entry, looked up): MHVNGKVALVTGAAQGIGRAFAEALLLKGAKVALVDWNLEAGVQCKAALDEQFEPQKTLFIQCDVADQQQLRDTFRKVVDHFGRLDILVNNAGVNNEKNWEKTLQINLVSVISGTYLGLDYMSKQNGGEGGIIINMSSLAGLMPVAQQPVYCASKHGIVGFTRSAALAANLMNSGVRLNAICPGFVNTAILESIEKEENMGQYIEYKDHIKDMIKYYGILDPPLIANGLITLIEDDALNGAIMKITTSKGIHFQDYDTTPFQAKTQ
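NADH formation kinetics: reaction with 30 uM PGE2 and 1 mM NAD+ (final), 20 nM enzyme, Tris-HCl pH 8 with Tween 20, after 15 min compound preincubation at room temperature. Fluorescence change, last versus first of five reads.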
IMPase inh – qHTS Assay for Identifying the Cell-Membrane Permeable IMPase Inhibitors; inhibition (IP1 accumulation), % at 46.1 µM; CHO-M1 cells, IP1 accumulation, HTRF TR-FRET ratio; 120,000 tested, under 10 active; AID 901, 2007; active = well fitted curve in the direction sought with a large enough effect in the signal ratio, not every such curve was filed as active; inconclusive = small, poorly fitted or top-dose-only effect, or a change in a side signal; inactive = no such curve, though single readings can be large or run the other way; the % refers to the signal ratio;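 also: cells stimulated with carbachol in lithium chloride buffer; plate controls were DMSO basal wells for no effect and reference inhibitor wells for full effect; higher means more IMPase inhibition seen as more IP1 and lower FRET ratio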
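Measured: the HTRF emission ratio (665/620 nm) plus the 620 nm donor channel, each fitted to the Hill equation to give AC50. Cells were CHO-M1 given compounds up to 46 uM and a 30 min carbachol stimulation at 37C.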
Numbers without * were called inactive; i = inactive; ? = inconclusive; . = not tested or not shown; ! = not confirmed by another sample; [ ] = remark or other dose. Sampled rows, rich in hits. Any-hit rate of the full collection: about 11%. Unless noted, calls follow the shape of the dose curve; as a rule, active = well fitted curve in the direction sought with a large enough effect; inconclusive = small, poorly fitted or top-dose-only effect, or another doubt; inactive = no such curve, though single readings can be large; an effect the other way counts as inactive or inconclusive. Unless noted, % is scaled to controls: 0 for no effect and ±100 for the full control effect.

SMILES	IMPase Li cell	ALDH1A1 inh	PNC inhibitor	NPSR antagonist	HPGD block	IMPase inh
O=C(c1ccncc1)c1ccc(NS(=O)(=O)c2ccc(Br)s2)cc1	-2.3%[38.3 µM]	17.7%	0.5	-11.0%[46.1 µM]	28.2µM*	-1.5
COc1cccc(=O)c2c(C)n(-c3cc(C)cc(C)c3)c(C)c12	10.7%[38.3 µM]	-5.1%	65.8	?	28.2µM*	5.9
O=C(COC(=O)c1ccc(S(=O)(=O)N2CCCC2)cc1)NCc1ccccc1	-3.1%[38.3 µM]	-5.2%	8.2	-3.6%[46.1 µM]	-1.1%	-11.3
CC(=O)Nc1ccc(CN2CCN(C3CCCC3)C(CCO)C2)cc1 (configuration not stated)	29.7%	5.5%	.	-18.6%	.	.
COc1ccc(S(=O)(=O)Nc2ccc(S(=O)(=O)N3CCOCC3)cc2)cc1	3.9%[38.3 µM]	4.47µM*	-10.3	-8.1%[46.1 µM]	-4.2%	2.3
Cc1ccc(S(=O)(=O)Nc2c(C)n(C)n(-c3ccccc3)c2=O)cc1C(=O)OC(C)C(=O)N(C)c1ccccc1 (configuration not stated)	14.1%	-12.2%	.	-52.9%	.	.
O=C(O)CNS(=O)(=O)c1ccc(F)cc1	15.2%[38.3 µM]	-5.1%	?	11.3%[46.1 µM]	4.6%	-6.7
COc1cccc(C2C(C(=O)c3cccs3)=C(O)C(=O)N2CCN(C)C)c1OC (configuration not stated)	10.7%[38.3 µM]	?	?	-3.6%[46.1 µM]	-11.6%	3.7
Cc1ncc([N+](=O)[O-])n1CCO	-0.2%	7.94µM*!	42.5	-43.2%	-20.7%	-7.2[20.6 µM]
C=CC(=O)Nc1ccc(Br)cc1	7.9%[38.3 µM]	6.7%	?	-1.9%[46.1 µM]	-7.8%	-4.6
Cn1nnc2cc(C(=O)NC(C)(C)C)ccc21	6.2%[38.3 µM]	3.0%	14.5	-5.5%[46.1 µM]	-6.1%	-3.7
CC(C)(C)c1ccc(/C=C/C(=O)N2CCc3ccccc3C2)cc1	2.0%[38.3 µM]	-0.9%	105.1	-14.1%[46.1 µM]	-5.7%	-6.0
CCOC(=O)c1sc(NC(=O)CSc2ccccn2)c(C#N)c1C	-7.9%[38.3 µM]	25.1µM*	18.4	-28.3%[46.1 µM]	0.7%	6.0
Cc1cccc(NC(=S)NC(NC(=O)c2ccco2)C(Cl)(Cl)Cl)c1 (configuration not stated)	47.7%[38.3 µM]	?	?	?	-20.4%	5.5
Cc1cccc(NC(=O)CSc2nnc(-c3ccncc3)n2C)c1	3.3%[38.3 µM]	-2.8%	13.8	-5.3%[46.1 µM]	-7.4%	8.1
CCC(=O)NCc1cc(-c2nn(C)c(=O)c3ccccc23)ccc1C	20.1%[38.3 µM]	9.0%	-29.4	-4.4%[46.1 µM]	-29.8%	-1.8
COc1cccc(O[C@@H]2O[C@@H]3COC(C)(C)O[C@H]3[C@H](O)[C@H]2NC(C)=O)c1	-5.5%	1.9%	-1.8	8.9%[46.1 µM]	-9.5%	8.1
COC(=O)c1oc2ccc(Br)cc2c1NC(=O)c1ccccc1	?	?	30.2	-6.4%[46.1 µM]	?	-16.3
COc1ccc(C2C=C(C34CC5CC(CC(C5)C3)C4)NC(=S)N2)cc1OC (configuration not stated)	-1.8%	7.94µM*	-26.4	-26.6%[46.1 µM]	-7.6%	1.5
CC(=O)c1c(C)n([O-])c2cc(F)c(F)cc2[n+]1=O	-18.7%	4.7%	.	-20.3%	.	.
COc1cccc(CNC(=O)C(=O)NCC(c2ccco2)N2CCOCC2)c1 (configuration not stated)	4.2%	2.5%	-21.3	-0.7%[46.1 µM]	-12.4%	2.7
Cc1cc(C(=O)N/N=C2\CC(=O)CC(C)(C)C2)c(C)n1-c1ccc(F)cc1	-0.8%	28.2µM*	47.2	0.0%	-9.6%	.
O=C(/C=C/c1ccco1)NCc1ccco1	.	.	.	-2.3%[7.67 µM]	.	.
CCC(c1nnnn1CCc1ccccc1)N(Cc1ccco1)Cc1cc2cc(C)cc(C)c2[nH]c1=O (configuration not stated)	23.4%[38.3 µM]	?	?	?	-19.8%	5.3
CCc1cccc(C)c1NC(=S)N1CCCCC1c1cccnc1 (configuration not stated)	.	.	.	-2.8%	.	.
SMILES	IMPase Li cell	ALDH1A1 inh	PNC inhibitor	NPSR antagonist	HPGD block	IMPase inh
Cc1ccc(OCC(=O)N(Cc2ccc(N(C)C)cc2)C2CCS(=O)(=O)C2)cc1C (configuration not stated)	.	.	.	-1.1%	.	.
Cc1c(/C=N/Nc2ccc(F)cc2)c(O)n(C)c(=O)c1C#N	4.1%	3.55µM*	.	9.0%	.	.
Cc1ccc(-n2c(Cl)c(Cl)[nH]c(=O)c2=O)cc1	4.0%	?	40.8	-0.8%	-28.5%	.
Cc1cc(-c2ccccc2)nc(N2CCC(C(=O)NC(C)C)CC2)n1	8.3%[38.3 µM]	0.6%	-99.6*	-3.1%[46.1 µM]	?	0.9
CC(=O)N(Cc1c(C)nn(-c2ccccc2)c1Cl)c1ccc(Cl)cc1	3.3%[38.3 µM]	-3.4%	?	?	-1.9%	7.1
CCCc1nc2c(sc3nc4c(cc32)COC(C)(C)C4)c(=O)o1	0.9%	?	.	10.2%	.	.
Cc1cc(C)c(S(C)(=O)=O)c(Oc2cccc(Cl)c2)n1	49.4%[38.3 µM]	12.6%	29.0	9.5%[46.1 µM]	-8.3%	3.9[1.84 µM]
Cc1oc(-c2ccc(Cl)cc2)nc1CN1CCCC(C(=O)NCc2ccco2)C1 (configuration not stated)	-19.1%[38.3 µM]	4.9%	?	-16.7%[46.1 µM]	-26.5%	-5.7
COc1ccc(C(=O)/C(=C/O)N=Nc2ccc(F)cc2)cc1	19.5%	3.98µM*	.	?	.	.
Fc1cnc(N2CCc3ccccc32)nc1N1CCc2ccccc21	?	2.24µM*	33.2	8.8%[46.1 µM]	?	-13.3
COc1ccc2c(c1)c1ccc3c(c1n2C)C(=O)C=CC3=O	.	0.282µM*	.	?	.	.
Cc1cc(C2(c3cc(C)c(O)cc3C)OS(=O)(=O)c3ccccc32)c(C)cc1O	57.6%	28.2µM*	.	.	-13.2%	.
O=C1C2C3C=CC(C2C(=O)N1c1cccc(O)c1)C1C2C(=O)N(c4cccc(O)c4)C(=O)C2C31 (configuration not stated)	0.6%	1.41µM*	.	6.9%	.	.
CCOC(=O)C1=C(c2ccccc2)OC(N)=C(C#N)C1c1ccc(Cl)s1 (configuration not stated)	4.1%[38.3 µM]	1.78µM*	-20.7	?	-12.2%	-1.7
CCCc1nc2c(sc3nc4c(cc32)COC(C)(C)C4)c(=O)n1Cc1ccco1	-1.6%[38.3 µM]	0.891µM*	?	-14.0%[46.1 µM]	?	10.6
CCC(C)(C)n1nnnc1C(c1ccc2ncccc2c1)N1CCCCCC1 (configuration not stated)	19.0%	?	9.2	-7.0%	-12.3%	-1.1
O=C(NCc1ccc2c(c1)OCO2)c1ccc(C2SCC(=O)N2Cc2ccco2)cc1 (configuration not stated)	?	7.08µM*	?	-16.2%[46.1 µM]	?	10.7
CN(C)S(=O)(=O)c1ccc(C(=O)Nc2nnc(SCc3cccc4ccccc34)s2)cc1	0.1%	?	-134.0*	-20.4%	?	.

Screens from PubChem BioAssay.
